# Values joined by “and” are separate entries in the source; they are usually repeats but may differ in a detail not shown here. Equal entries are not always repeated. The whole screen tested about 5,500 compounds, of which about 2,000 (36%) were called active. About 18% were inconclusive and are not listed. This is one part of the list. Values without a mark were called inactive. Rule as the data show it: active = normalized growth mostly below about 0.91 (no sharp cut-off); inconclusive = no clear call, values can overlap the other calls; inactive = mostly above about 0.92.
# Test: chemical genetic growth profiling, strain panel (AID 1159580);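 also: tested at 20 µM; growth read once vehicle control cultures reached saturation at 30 °C; 1 = growth at the plate median or of vehicle wells; lower values mean less growth of the strain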
# Settings: S. cerevisiae deletion strains, growth OD
smiles,measurement,setting,value
CC1=C(/C=C/C(C)=C/C=C/C(C)=C/C(=O)O)C(C)(C)CCC1,normalized growth,"locus YAL013W, strain DEP1, active compounds read low",0.993 and 1.03
same,normalized growth,"locus YAL021C, strain ccr4, active compounds read low",1.01
same,normalized growth,"locus YAL026C, strain drs2, active compounds read low",0.958
same,normalized growth,"locus YAL030W, strain snc1, active compounds read low",0.996
same,normalized growth,"locus YAL040C, strain CLN3, active compounds read low",1.03
same,normalized growth,"locus YBL061C, strain skt5, active compounds read low",0.952
same,normalized growth,"locus YBR009C, strain hhf1, active compounds read low",0.968
same,normalized growth,"locus YBR021W, strain FUR4, active compounds read low",1.04
same,normalized growth,"locus YBR023C, strain chs3, active compounds read low",0.959
same,normalized growth,"locus YBR171W, strain sec66, active compounds read low",1
same,normalized growth,"locus YBR229C, strain ROT2, active compounds read low",1.01
same,normalized growth,"locus YBR231C, strain swc5, active compounds read low",0.996
same,normalized growth,"locus YBR279W, strain paf1, active compounds read low",0.994
same,normalized growth,"locus YCL011C, strain gbp2, active compounds read low",0.976
same,normalized growth,"locus YCL016C, strain dcc1, active compounds read low",0.951
same,normalized growth,"locus YCL029C, strain bik1, active compounds read low",1.02
same,normalized growth,"locus YCL061C, strain MRC1 (second series), active compounds read low",1.01
same,normalized growth,"locus YCL061C, strain MRC1, active compounds read low",0.969
same,normalized growth,"locus YCL069W, strain vba3, active compounds read low",1
same,normalized growth,"locus YCR088W, strain abp1, active compounds read low",0.993
same,normalized growth,"locus YDL005C, strain med2, active compounds read low",0.998
same,normalized growth,"locus YDL035C, strain GPR1, active compounds read low",0.998
same,normalized growth,"locus YDL040C, strain nat1, active compounds read low",1
same,normalized growth,"locus YDL074C, strain BRE1, active compounds read low",0.995
same,normalized growth,"locus YDL101C, strain DUN1, active compounds read low",1.01
same,normalized growth,"locus YDL134C, strain PPH21, active compounds read low",1.01
same,normalized growth,"locus YDL185W, strain tfp1, active compounds read low",1.03
same,normalized growth,"locus YDL192W, strain arf1, active compounds read low",1.03
same,normalized growth,"locus YDR001C, strain nth1, active compounds read low",1
same,normalized growth,"locus YDR069C, strain doa4, active compounds read low",0.979
same,normalized growth,"locus YDR101C, strain arx1, active compounds read low",1.03
same,normalized growth,"locus YDR137W, strain rgp1, active compounds read low",0.824 (active)
same,normalized growth,"locus YDR150W, strain NUM1, active compounds read low",1.02 and 1.01
same,normalized growth,"locus YDR159W, strain sac3, active compounds read low",0.928
same,normalized growth,"locus YDR162C, strain NBP2, active compounds read low",1.01
same,normalized growth,"locus YDR195W, strain ref2",1.03
same,normalized growth,"locus YDR297W, strain sur2, active compounds read low",0.991
same,normalized growth,"locus YDR318W, strain mcm21, active compounds read low",1.01
same,normalized growth,"locus YDR334W, strain swr1, active compounds read low",1.02
same,normalized growth,"locus YDR335W, strain msn5, active compounds read low",0.962
same,normalized growth,"locus YDR363W, strain ESC2, active compounds read low",0.994
same,normalized growth,"locus YDR388W, active compounds read low",1.03
same,normalized growth,"locus YDR392W, strain spt3, active compounds read low",0.513 (active)
same,normalized growth,"locus YDR502C, strain sam2, active compounds read low",1.03
same,normalized growth,"locus YEL003W, strain gim4, active compounds read low",1.01
same,normalized growth,"locus YEL037C, strain rad23, active compounds read low",1
same,normalized growth,"locus YEL061C, strain CIN8 (second series), active compounds read low",1.01
same,normalized growth,"locus YEL061C, strain CIN8, active compounds read low",1.01
same,normalized growth,"locus YER002W, strain NOP16, active compounds read low",1.03
same,normalized growth,"locus YER015W, strain faa2, active compounds read low",0.995
same,normalized growth,"locus YER016W, strain bim1, active compounds read low",0.954
same,normalized growth,"locus YER110C, active compounds read low",1.04
same,normalized growth,"locus YER111C, strain swi4, active compounds read low",1
same,normalized growth,"locus YER155C, strain BEM2 (second series), active compounds read low",0.953
same,normalized growth,"locus YER155C, strain BEM2, active compounds read low",1.01
same,normalized growth,"locus YER167W, strain BCK2, active compounds read low",1.01
same,normalized growth,"locus YFR010W, strain ubp6, active compounds read low",0.99
same,normalized growth,"locus YGL078C, strain dbp3, active compounds read low",1.03
same,normalized growth,"locus YGL086W, strain mad1, active compounds read low",1.02
same,normalized growth,"locus YGL167C, strain pmr1, active compounds read low",1.02
same,normalized growth,"locus YGL173C, strain kem1, active compounds read low",0.97
same,normalized growth,"locus YGL227W, strain vid30, active compounds read low",1.03
same,normalized growth,"locus YGL240W, strain doc1, active compounds read low",0.992
same,normalized growth,"locus YGL248W, strain PDE1, active compounds read low",1.01
same,normalized growth,"locus YGL253W, strain hxk2, active compounds read low",0.99
same,normalized growth,"locus YGR078C, strain PAC10, active compounds read low",0.996
same,normalized growth,"locus YGR135W, strain pre9, active compounds read low",1.01
same,normalized growth,"locus YGR229C, strain SMI1, active compounds read low",0.996 and 0.979
same,normalized growth,"locus YGR252W, strain gcn5, active compounds read low",1.08
same,normalized growth,"locus YHR013C, strain ard1, active compounds read low",0.942
same,normalized growth,"locus YHR027C, strain rpn1, active compounds read low",0.975
same,normalized growth,"locus YHR030C, strain SLT2, active compounds read low",1.01 and 0.982
same,normalized growth,"locus YHR079C, strain IRE1 (second series), active compounds read low",1.01
same,normalized growth,"locus YHR079C, strain IRE1, active compounds read low",1.01
same,normalized growth,"locus YHR094C, strain hxt1, active compounds read low",1.03
same,normalized growth,"locus YHR129C, strain ARP1, active compounds read low",1.01
same,normalized growth,"locus YHR142W, strain chs7, active compounds read low",0.957
same,normalized growth,"locus YHR200W, strain rpn10, active compounds read low",1.04
same,normalized growth,"locus YIL066C, strain RNR3, active compounds read low",1
same,normalized growth,"locus YIL073C, strain SPO22, active compounds read low",1.04
same,normalized growth,"locus YIL125W, strain kgd1, active compounds read low",1.03
same,normalized growth,"locus YIR030C, strain dcg1, active compounds read low",1.03
same,normalized growth,"locus YJL092W, strain hpr5, active compounds read low",0.988
same,normalized growth,"locus YJL095W, strain BCK1 (second series), active compounds read low",0.987
same,normalized growth,"locus YJL095W, strain BCK1, active compounds read low",0.999 and 0.96
same,normalized growth,"locus YJL115W, strain asf1, active compounds read low",1
same,normalized growth,"locus YJL129C, strain trk1, active compounds read low",0.963
same,normalized growth,"locus YJL134W, strain LCB3, active compounds read low",1.01
same,normalized growth,"locus YJL154C, strain vps35, active compounds read low",1.02
same,normalized growth,"locus YJL164C, strain tpk1, active compounds read low",0.971
same,normalized growth,"locus YJL166W, strain qcr8, active compounds read low",0.987
same,normalized growth,"locus YJL168C, strain set2, active compounds read low",1.04
same,normalized growth,"locus YJL187C, strain SWE1 (second series), active compounds read low",1.01
same,normalized growth,"locus YJL187C, strain SWE1, active compounds read low",0.989
same,normalized growth,"locus YJR043C, strain POL32, active compounds read low",1.01
same,normalized growth,"locus YJR066W, strain TOR1, active compounds read low",0.926
